Results published in PubChem BioAssay (NCI).
Compounds without any hit were thinned out: in the full panel of roughly 83,000, 20% have a hit.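 Note: values are percent growth. 100 is the growth of untreated cells, values between 100 and 0 indicate rising inhibition; between -100 and 0 indicates cell death.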 Unmarked numbers belong to inactive results. Active and inactive are the calls of the source. Rule for the calls: active = growth percent below 10; inactive = the rest.

Tests used:
Assay in all cases: NCI-60 one-dose screen, 48 h (100 = growth as untreated, 0 = no growth, -100 = all killed)
Settings in all cases: 10 µM
HCT-15 colon = system: HCT-15 colon
HT29 colon = system: HT29 colon
SNB-75 CNS = system: SNB-75 CNS
SNB-19 CNS = system: SNB-19 CNS
U251 CNS = system: U251 CNS
PC-3 prostate = system: PC-3 prostate
SK-MEL-5 melanoma = system: SK-MEL-5 melanoma
LOX IMVI melanoma = system: LOX IMVI melanoma
SK-MEL-28 melanoma = system: SK-MEL-28 melanoma
UACC-62 melanoma = system: UACC-62 melanoma

SMILES	growth (HCT-15 colon)	growth (HT29 colon)	growth (SNB-75 CNS)	growth (SNB-19 CNS)	growth (U251 CNS)	growth (PC-3 prostate)	growth (SK-MEL-5 melanoma)	growth (LOX IMVI melanoma)	growth (SK-MEL-28 melanoma)	growth (UACC-62 melanoma)
COC1=C[C@@]23CCC(=O)N2CCc2cc4c(cc2[C@H]3[C@H]1OC(=O)C(C)(C)O)OCO4	97.5%	106%	74.1%	94.1%	104%	92.1%	99.3%	96.6%	105%	–
O=C(Nc1cccc(C(F)(F)F)c1)c1cncc(C#Cc2cnc3cccnn23)c1	37.7%	49.4%	122%	82.7%	67.6%	35.3%	25.6%	22.1%	63.2%	–
Nc1nc(Nc2ccccc2)nn1Cc1c(Cl)cccc1Cl	37.5%	54.4%	67.5%	58%	53.8%	27.4%	–	16.3%	55.5%	33.5%
Brc1ccc(/C=C/c2n(Cc3ccc4ccccc4c3)c3ccccc3[n+]2Cc2ccc3ccccc3c2)cc1	7.22% (active)	-87% (active)	-84.3% (active)	-45.9% (active)	-88.9% (active)	-79.1% (active)	–	-100% (active)	-93.1% (active)	-81.9% (active)
O=C(CSc1nnc(-c2ccc3nc(-c4ccc(Cl)cc4)[nH]c3c2)o1)Nc1ccc(Cl)cc1	-84% (active)	-35.4% (active)	58%	-49.4% (active)	-57.7% (active)	-7.65% (active)	-68.9% (active)	-99.2% (active)	-76.9% (active)	–
Cc1cccc(NC(=O)CSc2nc3ccc(F)cc3c(=O)n2-c2ccc(Cl)cc2)c1C	70.5%	76.3%	-20.7% (active)	7.05% (active)	48.8%	68.9%	88.2%	–	74.3%	–
Cc1noc2c(Cc3ccc([N+](=O)[O-])cc3)nn(CC(=O)N/N=C/c3ccc(Br)cc3)c(=O)c12	94.8%	86.1%	104%	69.6%	70.4%	78.1%	–	52.2%	96.4%	80.1%
O=C(CSc1nnc(-c2c[nH]c3ccccc23)n1-c1ccccc1)Nc1ccc(C(=O)/C=C/c2ccccc2Cl)cc1	67%	91.6%	80.3%	84.8%	65.7%	61.2%	89.8%	56.6%	96.3%	–
Cc1ccc(NC(=O)c2ccc(-n3c(=O)[nH]c4ccccc4c3=O)cc2)cc1	88.7%	104%	50.5%	68.4%	91.9%	96.1%	–	85.1%	102%	82.4%
O=C(Nc1ccc(OCc2ccccc2)cc1)Nc1ccc(Cl)c(C(F)(F)F)c1	9.69% (active)	6.91% (active)	-20.2% (active)	8.37% (active)	-10.2% (active)	-0.967% (active)	–	-25.1% (active)	14.3%	14.1%
O=C1NC(=NC23CC4CC(CC(C4)C2)C3)N/C1=C\c1ccc2ncccc2n1	-16.2% (active)	-17.4% (active)	-70.7% (active)	-7.61% (active)	5.17% (active)	-0.602% (active)	-68.3% (active)	-42.6% (active)	-30.2% (active)	–
COc1ccc(-c2ccc(/C=N/NC(=O)c3[nH]c4ccc(Br)cc4c3-c3ccccc3)o2)cc1	26.4%	55.1%	33%	57.6%	26.2%	55.1%	30.3%	26.7%	46.9%	–
O=C(c1ccc(Cl)cc1)C1[C@H](c2ccc(Br)cc2)[C@@H](c2ccccc2)NC12C(=O)Nc1ccc(Br)cc12 (stereo partly drawn)	-91.6% (active)	-54.5% (active)	0.834% (active)	-51% (active)	-79.9% (active)	-23.5% (active)	–	-100% (active)	-93.8% (active)	-83.9% (active)
C/C(=N\N=C\c1ccc(N(C)C)cc1)c1ccc2c(c1)Nc1ccccc1S2	22%	52.5%	69.6%	63.1%	29.4%	54%	–	55%	85.7%	70.7%
O=S(=O)(Nc1ncccn1)c1ccc(-n2c(-c3ccc(Br)cc3)nc(-c3ccccc3)c2-c2ccccc2)cc1	22.5%	41.8%	26.5%	23.3%	30.8%	22.3%	–	32.2%	29.3%	34.3%
COc1cccc(C(N)=Nc2ccc(OCCCCCCn3cncn3)cc2)c1	16.8%	-27.9% (active)	54.4%	37.6%	10.3%	34.4%	–	36%	51.4%	36.4%
CN(C)c1nc(NCCNS(=O)(=O)c2ccc(C(=O)/C=C/c3ccccc3)cc2)nc(Nc2ccc(F)cc2)n1	-67.2% (active)	-59.8% (active)	87.3%	41.7%	-56.2% (active)	16.4%	–	-100% (active)	31.4%	26.5%
CC1(C)CC[C@]23CC[C@]4(C)[C@H](CC[C@@H]5[C@@]6(C)CC[C@H](N)C(C)(C)[C@@H]6CC[C@]54C)[C@H]2[C@H]1OC3=O	-91.7% (active)	-66.7% (active)	-75.3% (active)	-98.7% (active)	-88.9% (active)	-57.5% (active)	–	-98.9% (active)	-100% (active)	-96.1% (active)
C=C1CCC2C3(C)COC(c4cccc(F)c4)OC3CCC2(C)C1CC(O)C1=CCOC1=O (stereo not drawn)	8.31% (active)	34.7%	74.2%	95.4%	70.2%	45.1%	–	–	64.1%	64.6%
CC(=O)Nc1ccc(-c2cn(-c3cccc(C(=O)Nc4cc(CN5CCOCC5)cc(C(F)(F)F)c4)c3)nn2)cn1	-86.2% (active)	-11.4% (active)	-78% (active)	-88.5% (active)	-71.9% (active)	-69.7% (active)	-100% (active)	-98.6% (active)	-99.2% (active)	–
O=C(c1ccc(Cl)cc1)C1[C@H](c2ccccc2Br)[C@@H](c2ccccc2)NC12C(=O)Nc1ccccc12 (stereo partly drawn)	12%	-16% (active)	33.1%	31.6%	21.5%	17.3%	–	-69.1% (active)	44.8%	7.38% (active)
CCCCCCCCCCCCCCCCCCCC(=O)NCCc1c[nH]c2ccc(OC(=O)NOCCOCCOCCOCCOCCOCCOCCOCCOCCOCCOCCOCCOCCOCCOCCOCCOCCOCCOCCOCCOCCOCCOC)cc12	77.7%	-71.8% (active)	37.3%	22.3%	-16.8% (active)	6.43% (active)	-16.3% (active)	-90.7% (active)	-2.99% (active)	–
COc1ccc(C(=O)Nc2ccc(-c3ccc4c(c3)NC(=O)/C4=C\c3ccc[nH]3)cc2)cc1	15.2%	15.6%	-11% (active)	60.8%	32.8%	27.5%	–	5.2% (active)	88.8%	78.1%
Cc1ccc2nc3c(nc2c1)c1cc(I)ccc1n3CCN(C)C	10.1%	14.4%	30.6%	24.9%	24.2%	26%	–	–	11.9%	59.1%
c1ccc(C(=C(c2ccc(OCCN3CCCCC3)cc2)c2ccc(OCCN3CCCCC3)cc2)C2CCCC2)cc1	34.6%	-96.2% (active)	-24.5% (active)	-96.8% (active)	-96.4% (active)	-37.1% (active)	–	-100% (active)	-75.6% (active)	-97.1% (active)
O=S(=O)(c1ccc(Cl)cc1)c1nc(-c2ccccc2)oc1S(=O)(=O)c1ccc(Cl)cc1	47.4%	89.7%	76.5%	94.9%	79.9%	103%	–	19.7%	104%	90.4%
Cc1cc2nc3c4ccccc4n(CCO)c3nc2cc1C	71.2%	98.1%	73.6%	87.7%	64.7%	57.3%	81.6%	–	91%	–
CS(=O)(=O)Nc1ccc(-c2ccc3c(c2)ncn3-c2ccc(NC(=O)Nc3ccc(Br)cc3)cc2)cc1	8.63% (active)	7.09% (active)	21.4%	16.6%	3.88% (active)	10.4%	–	1.1% (active)	1.57% (active)	-35.6% (active)
